# Inconclusive results are not listed. Entries that show only a call come without a potency. Active and inactive are the calls of the source. The call rests on the fitted dose curve; in most records, active means well fitted activation curve with a large enough effect; inconclusive means small, poorly fitted or top-dose-only effect; inactive means flat fitted curve, though single readings scatter.
# Assay: qHTS for Inhibitors of Cell Surface uPA Generation: FP59 Counterscreen for Cherry-picked Compounds
# Conditions: FP59 anthrax toxin cytotoxicity counterscreen, cells; series mostly up to 115 µM
row,Compound,Potency
1,N#Cc1cccc(NC(=O)Cn2cnc(S(=O)(=O)N3CCOCC3)c2)c1,inactive
2,COc1cccc(NC(=O)CN(C)C(=O)c2csc3c2CCCC3)c1,inactive
3,CCc1ccccc1N(CC(=O)N1CCCC1)S(C)(=O)=O,inactive
4,Cc1cccc(C(=O)NC2CCN(CC(=O)N3CCOCC3)CC2)c1,inactive
5,CCCCn1c(-c2cccnc2)nc2cc3[nH]c(=O)c(C(C)C)nc3cc21,inactive
6,CC(=O)NS(=O)(=O)c1ccc(NC(=O)c2cccc(OCc3c(C)noc3C)c2)cc1,inactive
7,COc1cccc(-n2c(SCC(=O)Nc3cc(C)on3)nc3c([nH]c4ccccc43)c2=O)c1,inactive
8,CN1CC[C@]23c4ccccc4N[C@H]1[C@]21CCN(C)[C@H]3Nc2ccccc21,inactive
9,O=C(NNC(=O)c1ccc2ccccc2c1)Nc1ccc(F)cc1,inactive
10,Cc1cc(C)cc(NC(=O)Cc2ccc(NC3=NC4CS(=O)(=O)CC4S3)cc2)c1 (stereo not given),inactive
11,O=[N+]([O-])c1ccccc1C=NNC(=S)NN=Cc1ccccc1[N+](=O)[O-],inactive
12,COc1ccc(/C(N)=N/OC(=O)Cc2ccccc2OC)cc1,inactive
13,O=C(C[C@H]1C[C@H](C(=O)N2CCOCC2)[C@@]2(CCC3CCCC3)c3[nH]c4cc(-c5ccco5)ccc4c3CCN2C1=O)NCc1cccc(C(F)(F)F)c1,inactive
14,Nc1nc2ccc(Br)cc2o1,inactive
15,O=C1[C@H]2[C@@H](c3ccc(F)cc3)N3C(=O)N(c4ccccc4)C(=O)[C@@]3(Cc3ccc(Cl)cc3)[C@H]2C(=O)N1C1CCCCC1,inactive
16,CCOC(=O)C1=CC[C@@H](c2cc3ccc(OC)cc3n2C)N(S(=O)(=O)c2ccc(C)cc2)[C@H]1C(=O)OCC,inactive
17,O=c1[nH]c(SCc2cccc(Cl)c2)nc2ccccc12,inactive
18,Cc1cc(C)c(NC(=O)Cn2nnc(C(=O)NCc3ccc4c(c3)OCO4)c2N)c(C)c1,inactive
19,CC1(C)C([N+](=O)[O-])C(c2ccc(F)cc2)NC(c2ccc(F)cc2)C1[N+](=O)[O-] (stereo not given),inactive
20,COc1ccc(NC(=O)Nc2nnc(N3CCCCC3C)s2)cc1OC (stereo not given),inactive

row,Compound,Potency
1,CCC(C(=O)NCc1ccc(C)cc1)c1ccccc1 (stereo not given),inactive
2,CCOc1ncccc1C(=O)NCc1ccccc1Cl,inactive
3,CC1(C)CC(CCC(=O)NC(=S)Nc2ccccc2Cl)C(=O)O1 (stereo not given),inactive
4,COc1ccc(Cl)cc1NC(=O)CSc1nc(=O)n(CCN(C)C)c2c1CCCC2,inactive
5,Cc1cc(C)n(C(=O)c2cccc([N+](=O)[O-])c2)n1,inactive
6,O=C(Cc1ccccc1)Nc1ccc(NC(=O)c2ccccc2)c(Cl)c1,inactive
7,Cc1ccc(C(=O)NNC(=O)CNc2cccc(Cl)c2)cc1,inactive
8,COc1ccc(CCNC(=O)Cn2cccc2C(=O)c2ccccc2)c(OC)c1,inactive
9,COc1cc(CN2CCNC(=O)C2CC(=O)NCCCC2CCCC2)cc(OC)c1 (stereo not given),inactive
10,CC(CCc1ccccc1)NC(=O)c1ccc(NC(=O)c2cccc(Br)c2)cc1 (stereo not given),inactive
11,Cn1c(CN2CCCC2)nc2cc(NC(=O)COc3ccccc3)ccc21,inactive
12,COc1cc(CN2CCN(S(=O)(=O)c3ccccc3)CC2)cc(OC)c1OC,inactive
13,Cc1ccc(Nc2nc(Cl)c(C=O)s2)cc1,inactive
14,Cn1nc(N2CCN(S(=O)(=O)c3ccccc3)CC2)c(=O)n(C)c1=O,inactive
15,Cc1ccc(C23CC4CC(CC(C(=O)NN)(C4)C2)C3)cc1,inactive
16,OCC[C@@H]1C[C@H](O)[C@@H](O)[C@]2(OCCc3ccccc32)O1,inactive
17,CCCn1nnc(NC(=S)NC(=O)c2ccccc2OC)n1,inactive
18,CC(/C=C/C1(O)C(C)CC(O)CC1(C)C)OC1OC(CO)C(O)C(O)C1O (stereo not given),inactive
19,Cc1nc([N+](=O)[O-])cn1CCCCN1C(=O)c2ccccc2C1=O,inactive
20,COc1ccc(N2CC(C(=O)Nc3nnc(SCCC4OCCO4)s3)CC2=O)cc1 (stereo not given),inactive

# — PubChem BioAssay AID720517 (National Center for Advancing Translational Sciences (NCATS), 2013)
